Experimental data as given in the supplement of paper PMC10037445.
Whole data set: some 2,900 compounds, median “IRF Lucia reporter activity, fold change vs agonist alone” near 0.9, cut for the highest 2% near 2.8. Only a selection was taken, and the highest values are over-represented in it overall.

Experiments:
[1] = tested on: RAW-Dual; test: IRF Lucia reporter activity, fold change vs agonist alone; cytotoxicity flag (confluency mask): not cytotoxic; higher = enhanced IRF activity
Procedure, shortened: (§1)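 RAW-Dual macrophages were seeded in DMEM at 50,000 cells/well in 384-well plates, given 50 nL of library stock by pin tool, and given a PRR agonist 1 h later. Plates were held at 37 °C, 5% CO2 for 20 hours, after which supernatant was read for IRF by QuantiLuc luminescence and for NF-κB by QuantiBlue absorbance at 620 nm. Reporter activity is expressed as fold change over wells that received agonist alone. A well was called cytotoxic when IncuCyte confluency fell below 70% of agonist controls in both mask sets.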

[2] = tested on: RAW-Dual; test: IRF Lucia reporter activity, fold change vs agonist alone; higher = enhanced IRF activity; conditions: agonist: MPLA (TLR4) […]
Procedure, shortened: as §1

[3] = tested on: RAW-Dual; test: IRF Lucia reporter activity, fold change vs agonist alone; cytotoxicity flag (confluency mask): cytotoxic (confluency <70% of control); higher = enhanced IRF activity
Procedure, shortened: as §1

[4] = agonist: 3'3'-cGAMP (STING) 10 ug/mL
[5] = library stock concentration (final ~1000-fold dilution): 10 mM, cytotoxicity flag (confluency mask): not cytotoxic
[6] = library stock concentration (final ~1000-fold dilution): 10 mM, cytotoxicity flag (confluency mask): cytotoxic (confluency <70% of control)

CC1CC(C(=O)O)C2CCC3(C)C(=CCC4C5(C)CCC(O)C(C)(C)C5CCC43C)C2C1C (centres undefined) (library stock concentration (final ~1000-fold dilution): 10 mM)
IRF Lucia reporter activity [1, 4]: 0.973 | IRF Lucia reporter activity ([1]; agonist: LPS (TLR4) 0.1 ug/mL): 1.12

CC1CC(C(=O)O)C2CCC3(C)C(=CCC4C5(C)CCC(O)C(C)(C)C5CCC43C)C2C1C (centres undefined)
IRF Lucia reporter activity [2, 5]: 1.06

Cc1[nH]c(C=C2C(=O)Nc3ccc(F)cc32)c(C)c1C(=O)NCCN1CCCC1
IRF Lucia reporter activity ([2]; library stock concentration (final ~1000-fold dilution): 2 mM, cytotoxicity flag (confluency mask): not cytotoxic): 0.869

Cc1[nH]c(C=C2C(=O)Nc3ccc(F)cc32)c(C)c1C(=O)NCCN1CCCC1 (library stock concentration (final ~1000-fold dilution): 2 mM)
IRF Lucia reporter activity [1, 4]: 0.0313 | IRF Lucia reporter activity ([1]; agonist: LPS (TLR4) 0.1 ug/mL): 0.194

CC(c1ncncc1F)C(O)(Cn1cncn1)c1ccc(F)cc1F (centres undefined)
IRF Lucia reporter activity [2, 5]: 0.639

CC(c1ncncc1F)C(O)(Cn1cncn1)c1ccc(F)cc1F (centres undefined) (library stock concentration (final ~1000-fold dilution): 10 mM)
IRF Lucia reporter activity [1, 4]: 1.11 | IRF Lucia reporter activity ([1]; agonist: LPS (TLR4) 0.1 ug/mL): 0.893

CC1Cc2c([nH]c3ccccc23)C(c2c(F)cc(/C=C/C(=O)O)cc2F)N1CC(C)(C)F (centres undefined) (library stock concentration (final ~1000-fold dilution): 10 mM)
IRF Lucia reporter activity [1, 4]: 1.14 | IRF Lucia reporter activity ([1]; agonist: LPS (TLR4) 0.1 ug/mL): 1.23

Cl.O=C(NC1CCNCC1)c1n[nH]cc1NC(=O)c1c(Cl)cccc1Cl (library stock concentration (final ~1000-fold dilution): 10 mM)
IRF Lucia reporter activity [3, 4]: 0.0898 | IRF Lucia reporter activity ([3]; agonist: LPS (TLR4) 0.1 ug/mL): 0.581

CS(=O)(=O)O.CS(=O)(=O)O.Cc1ccc(C(=O)Nc2ccc(CN3CCN(C)CC3)c(C(F)(F)F)c2)cc1C#Cc1cnc2[nH]ncc2c1
IRF Lucia reporter activity [2, 6]: 0.0201

CS(=O)(=O)O.CS(=O)(=O)O.Cc1ccc(C(=O)Nc2ccc(CN3CCN(C)CC3)c(C(F)(F)F)c2)cc1C#Cc1cnc2[nH]ncc2c1 (library stock concentration (final ~1000-fold dilution): 10 mM)
IRF Lucia reporter activity [3, 4]: 0.00912 | IRF Lucia reporter activity ([3]; agonist: LPS (TLR4) 0.1 ug/mL): 0.0192

COc1ccc(-c2cc3c(C)nc(N)nc3n(C3CCC(OCCO)CC3)c2=O)cn1 (centres undefined) (library stock concentration (final ~1000-fold dilution): 10 mM)
IRF Lucia reporter activity [3, 4]: 0.282 | IRF Lucia reporter activity ([3]; agonist: LPS (TLR4) 0.1 ug/mL): 0.508

COc1ccc(-c2cc3c(C)nc(N)nc3n(C3CCC(OCCO)CC3)c2=O)cn1 (centres undefined)
IRF Lucia reporter activity [2, 6]: 0.387

CCOC(=O)c1cnc2ccc(-c3cncc(NS(=O)(=O)c4ccccc4)c3)cn12
IRF Lucia reporter activity [2, 6]: 4.46

CCOC(=O)c1cnc2ccc(-c3cncc(NS(=O)(=O)c4ccccc4)c3)cn12 (library stock concentration (final ~1000-fold dilution): 10 mM)
IRF Lucia reporter activity [3, 4]: 0.284 | IRF Lucia reporter activity ([3]; agonist: LPS (TLR4) 0.1 ug/mL): 4.78

Nc1nc2cc(-c3ccc4ncc(C(=O)N5CCOCC5)n4c3)ccc2o1 (library stock concentration (final ~1000-fold dilution): 10 mM)
IRF Lucia reporter activity [1, 4]: 0.343 | IRF Lucia reporter activity ([1]; agonist: LPS (TLR4) 0.1 ug/mL): 1.04
